For 26 compounds, Potency results are on record in PubChem BioAssay (Tox21).

Assay [1] in a line: qHTS assay to identify small molecule agonists of the sonic hedgehog signaling (Shh) pathway (AID 1259368).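 Further: NIH/3T3-derived 3T3Gli1-Luc cells carrying a stable Gli1-driven firefly luciferase reporter; series mostly up to about 92 µM; nearly all actives have a fitted effect of over 15% in size.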 Summed up: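 A Gli1 transcriptional response element controlled firefly luciferase in 3T3Gli1-Luc cells. Compounds and a positive control were added 4 hr after plating, and cells were incubated a further 24 hr at 37 C before luminescence detection.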
On the technique in general: In qHTS, concentration-response curves come from the screen itself.

The nature of assay [2]: qHTS assay to identify small molecule antagonists of the sonic hedgehog signaling (Shh) pathway (AID 1259369). Further: nearly all actives have a fitted effect of over 45% in size. Further: potency means the concentration at half of the fitted maximal effect. Summed up: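 For antagonist detection, the reporter line received test compounds together with conditioned medium, incubated 24hr at 37 C, 5% CO2, then luminescence was recorded following 30min room-temperature luciferase reagent incubation.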
Assay [3] can be described thus: qHTS assay to identify small molecule agonists of the androgen receptor (AR) signaling pathway in the presence of an antagonist - cell viability counter screen (AID 1259379; active means well fitted curve in the direction sought with a large enough effect in the repeat runs; an effect the other way counts as inactive or inconclusive;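 further: MDA-kb2 human breast cancer cells carrying an MMTV luciferase reporter; series mostly up to about 92 µM; nearly all actives have a fitted effect of over 25% in size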). An outline of the steps: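 Seed MDA-kb2 at 3,000 cells/well; incubate 5 hr, 37C, 0% CO2. Add nilutamide to 3.0uM final, then pin compounds at 15 concentrations. Incubate 16 hr. Add CellTiter-Fluor at 15 hr, read fluorescence after 1 hr.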

Assay [4] in a line: qHTS assay to identify small molecule agonists of the estrogen receptor beta (ER-beta) signaling pathway - cell viability counter screen (AID 1259380; active means well fitted curve in the direction sought with a large enough effect in the repeat runs; an effect the other way counts as inactive or inconclusive; further: nearly all actives have a fitted effect of over 30% in size). Summed up: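 CellTiter-Glo read, 30 min RT, same wells as bla assay; cells ER-beta-UAS-bla HEK293T; 16 hr compound, 37C; medium 2% charcoal-stripped FBS.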
The nature of assay [5]: qHTS assay to identify small molecule antagonists of the estrogen receptor beta (ER-beta) signaling pathway - cell viability counter screen (AID 1259382; active means well fitted curve in the direction sought with a large enough effect in the repeat runs; an effect the other way counts as inactive or inconclusive; further: series mostly up to about 92 µM; nearly all actives have a fitted effect of over 55% in size). An outline of the steps:
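In this multiplexed counter screen, cells were seeded at 2,000 per well in medium with 2% charcoal-stripped FBS and incubated 6 hr before compound and 1nM final E2 were added. Sixteen hours later, ATP-based luminescence reported viability.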

Assay [6] in a line: qHTS assay to identify small molecule agonists or antagonists of the thyroid stimulating hormone receptor (TSHR) signaling pathway - wild type cell line counter screen (AID 1259384). Summed up: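 Counter screen in untransfected Hek293: compounds (15-point titration, triplicate) plus phosphodiesterase inhibitor Ro20-1724 added after 18 h plating; 30 min RT. Intracellular cAMP via competitive d2/cryptate immunoassay, 1 h incubation.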

Assay [7] deals with Estrogen receptor (Homo sapiens) (UniProt P03372). Description: qHTS assay to identify small molecule agonists of the estrogen receptor alpha (ER-alpha) signaling pathway in the presence of an antagonist (AID 1259383). Further: top concentration of the series differs between compounds; nearly all actives have a fitted effect of over 15% in size. An outline of the steps: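 Stably transfected VM7Luc4E2 reporter cells, kept 5 days in charcoal-stripped serum, received ICI-182,780 at 10.0nM final before compound addition. Following 22hr incubation at 37C and 5% CO2, luciferase signal was read by luminescence.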
Sequence of Estrogen receptor (Homo sapiens) (P03372 whole entry, looked up): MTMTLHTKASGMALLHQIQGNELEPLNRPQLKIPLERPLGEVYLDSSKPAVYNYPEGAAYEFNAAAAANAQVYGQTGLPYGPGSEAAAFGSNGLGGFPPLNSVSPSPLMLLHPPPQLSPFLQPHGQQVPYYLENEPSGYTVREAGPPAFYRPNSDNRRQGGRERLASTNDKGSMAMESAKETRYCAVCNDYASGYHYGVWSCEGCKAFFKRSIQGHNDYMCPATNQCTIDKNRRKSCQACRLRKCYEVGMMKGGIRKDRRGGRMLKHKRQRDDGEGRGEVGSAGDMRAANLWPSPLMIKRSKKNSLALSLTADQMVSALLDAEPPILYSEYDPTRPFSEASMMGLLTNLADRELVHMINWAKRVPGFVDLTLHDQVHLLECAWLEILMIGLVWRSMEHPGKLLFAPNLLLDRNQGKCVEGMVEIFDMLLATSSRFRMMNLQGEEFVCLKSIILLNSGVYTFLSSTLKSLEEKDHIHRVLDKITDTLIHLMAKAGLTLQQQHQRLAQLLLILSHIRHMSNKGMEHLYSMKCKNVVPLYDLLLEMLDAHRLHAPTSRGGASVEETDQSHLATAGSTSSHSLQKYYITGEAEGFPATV

Assay [8] has as its target Estrogen receptor beta (Homo sapiens) (UniProt Q92731). In words: qHTS assay to identify small molecule agonists of the estrogen receptor beta (ER-beta) signaling pathway (AID 1259377; active means well fitted activation curve with a large enough effect in the signal ratio in the repeat runs, not every such curve was filed as active; the % refers to the signal ratio). An outline of the steps: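 Ratiometric beta-lactamase FRET read-out came after 2 h substrate loading at room temperature. It followed 16 h compound treatment at 37C of GripTite HEK293T cells carrying a UAS-bla reporter, plated in 2% charcoal-stripped FBS medium.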

Assay [9] has the same target. In words: qHTS assay to identify small molecule antagonists of the estrogen receptor beta (ER-beta) signaling pathway (AID 1259378; active means well fitted inhibition curve with a large enough effect in the signal ratio in the repeat runs, not every such curve was filed as active; the % refers to the signal ratio). Summed up:
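Antagonist mode: compounds added to beta-lactamase reporter HEK293T ER-beta-UAS cells stimulated with E2 (1nM final), 16 hr at 37C. LiveBLAzer B/G FRET substrate, 2 hours room temperature, fluorescence read-out.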

The target in assay [10] is Androgen receptor (Homo sapiens) (UniProt P10275). In words: qHTS assay to identify small molecule agonists of the androgen receptor (AR) signaling pathway in the presence of an antagonist (AID 1259381). Further: nearly all actives have a fitted effect of over 15% in size. An outline of the steps:
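Test compounds at 15 concentrations were incubated for 16hr with MDA-kb2 reporter cells in presence of 3.0uM nilutamide (final). Signal: ONE-Glo luciferase luminescence.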

A number with no mark means an inactive call. Records with an inconclusive call do not appear. Active and inactive are the calls of the source. Unless noted, the call rests on the fitted dose curve.

Sequence of Estrogen receptor beta (Homo sapiens) (Q92731 whole entry, looked up): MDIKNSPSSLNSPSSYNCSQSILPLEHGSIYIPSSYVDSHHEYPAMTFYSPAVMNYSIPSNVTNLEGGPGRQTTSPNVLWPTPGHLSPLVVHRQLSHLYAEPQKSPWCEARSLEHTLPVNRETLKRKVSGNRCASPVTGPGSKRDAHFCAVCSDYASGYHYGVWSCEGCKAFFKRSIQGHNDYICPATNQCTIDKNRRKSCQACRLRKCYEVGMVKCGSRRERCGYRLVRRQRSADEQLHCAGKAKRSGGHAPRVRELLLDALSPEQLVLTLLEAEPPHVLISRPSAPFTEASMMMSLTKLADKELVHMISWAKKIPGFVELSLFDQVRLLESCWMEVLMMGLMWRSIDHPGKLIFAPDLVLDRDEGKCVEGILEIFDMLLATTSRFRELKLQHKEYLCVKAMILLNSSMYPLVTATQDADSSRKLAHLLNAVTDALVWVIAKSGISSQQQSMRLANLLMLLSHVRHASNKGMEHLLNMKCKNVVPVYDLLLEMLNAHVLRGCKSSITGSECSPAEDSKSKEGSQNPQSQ
Sequence of Androgen receptor (Homo sapiens) (P10275 whole entry, looked up): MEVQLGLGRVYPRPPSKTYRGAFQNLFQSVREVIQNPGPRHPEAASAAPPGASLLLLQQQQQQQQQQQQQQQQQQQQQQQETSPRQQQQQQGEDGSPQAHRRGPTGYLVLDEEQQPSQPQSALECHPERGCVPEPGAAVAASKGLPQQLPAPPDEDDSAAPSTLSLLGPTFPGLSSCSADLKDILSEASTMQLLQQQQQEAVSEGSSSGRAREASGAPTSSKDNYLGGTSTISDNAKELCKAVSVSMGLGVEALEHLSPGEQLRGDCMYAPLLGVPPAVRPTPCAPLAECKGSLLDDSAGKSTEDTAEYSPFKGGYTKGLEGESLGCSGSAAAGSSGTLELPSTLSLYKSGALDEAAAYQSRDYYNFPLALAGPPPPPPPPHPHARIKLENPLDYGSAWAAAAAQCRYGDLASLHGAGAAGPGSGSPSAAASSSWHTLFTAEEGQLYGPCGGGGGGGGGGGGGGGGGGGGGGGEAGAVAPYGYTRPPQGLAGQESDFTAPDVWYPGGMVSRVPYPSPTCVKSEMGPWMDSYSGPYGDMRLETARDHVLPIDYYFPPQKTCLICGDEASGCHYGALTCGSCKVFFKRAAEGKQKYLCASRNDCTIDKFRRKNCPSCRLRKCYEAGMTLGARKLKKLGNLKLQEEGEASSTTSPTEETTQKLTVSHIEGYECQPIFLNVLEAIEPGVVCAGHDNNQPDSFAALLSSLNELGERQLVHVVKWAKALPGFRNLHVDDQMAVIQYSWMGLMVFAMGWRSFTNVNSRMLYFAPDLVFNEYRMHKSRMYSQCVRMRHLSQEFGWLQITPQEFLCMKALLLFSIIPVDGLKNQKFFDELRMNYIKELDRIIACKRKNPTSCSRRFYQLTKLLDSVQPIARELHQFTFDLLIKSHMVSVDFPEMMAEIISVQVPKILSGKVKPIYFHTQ

As to `CCCCCCC(CO)CCCC` (configuration not stated), the Potency result in [1], in [2], in assay [3], in assay [4], in assay [5] and in assay [6] was “inactive” each time.
For `O=C(NS(=O)(=O)/C=C/c1ccccc1)c1ccc(F)cc1Cl`, the Potency entry in assay [1], in [2], in assay [3], in assay [4], in assay [5] and in assay [7] was “inactive” each time. Also, the Potency result in assay [6] was “inactive”.
Regarding `CC[C@H]1OC(=O)[C@H](C)[C@@H](O[C@H]2C[C@@](C)(OC)[C@@H](O)[C@H](C)O2)[C@H](C)[C@@H](O[C@@H]2O[C@H](C)C[C@H](N(C)C)[C@H]2O)[C@](C)(O)C[C@@H](C)/C(=N\OCOCCOC)[C@H](C)[C@@H](O)[C@]1(C)O`, the Potency result in [1], in assay [3], in assay [4], in [5], in [7] and in assay [6] was “inactive” each time. The Potency in [2] is 12.8 µM (active).
In the case of `COC(CC(C)CCCC(C)(C)O)OC` (configuration not stated), the Potency entry in [1], in assay [2], in assay [3], in assay [5] and in assay [6] was “inactive” in each case.
Regarding `Cc1ccc(Nc2c(F)cccc2Cl)c(CC(=O)O)c1`, the Potency result in [1], in [2], in [3], in [7] and in [6] was “inactive” throughout.
Take `O=C(O)CN1C(=O)c2cccc3cccc(c23)C1=O`: the Potency result in assay [1], in assay [2], in assay [3], in assay [4], in [5] and in assay [6] was “inactive” each time.
Consider `COc1ccc(-c2cc(C(F)F)nn2-c2ccc(S(N)(=O)=O)cc2)cc1F`, for which the Potency result in assay [1], in assay [8], in [9], in assay [3], in assay [4] and in assay [5] was “inactive” each time. In assay [7], the Potency result is “inactive”.
With `CNC1CCCN(c2c(F)cc3c(=O)c(C(=O)O)cn(C4CC4)c3c2OC)C1` (configuration not stated), the Potency result in assay [1], in assay [8], in [9], in assay [3], in [4] and in assay [5] was “inactive” each time. Also, the Potency result in [7] and in [6] was “inactive” throughout.
With `CC(C)C(O)C(C)(C)CO` (configuration not stated), the Potency result in assay [1], in [2], in assay [5], in [7] and in assay [6] was “inactive” throughout.
Regarding `CC(=O)OC(C)C[N+](C)(C)C` (configuration not stated), the Potency entry in assay [1], in assay [8], in [9], in assay [3], in assay [4] and in assay [5] was “inactive” in each case. The Potency entry in assay [7] and in assay [6] was “inactive” each time.
For `CCOC(=O)c1ccc(NC(=O)CN2CCCCC2)cc1`, the Potency result in assay [1], in assay [2], in [3], in assay [10], in [5] and in assay [7] was “inactive” each time. The Potency result in [6] was “inactive”.
With `N[C@@H](Cc1cc(I)c(O)c(I)c1)C(=O)O`, the Potency result in assay [1], in assay [2], in assay [3], in [4], in assay [5] and in [7] was “inactive” in each case. Further, in assay [6], the Potency entry is “inactive”.
In the case of `CC(=O)OCCC1CCCCC1`, the Potency result in assay [1], in [8], in [9], in assay [3], in assay [4] and in assay [5] was “inactive” throughout. Further, the Potency entry in assay [7] was “inactive”.
Consider `CCCCCC`, for which the Potency result in assay [1], in assay [2], in assay [3], in assay [4], in [5] and in assay [6] was “inactive” in each case.
As to `O=S(=O)(O)CO`, the Potency result in [1], in assay [2], in assay [3], in assay [4], in assay [5] and in [6] was “inactive” each time.
Turning to `Cc1ccc(N(CCO)CCO)cc1`, the Potency entry in [1], in [2], in assay [3], in [4], in assay [5] and in assay [7] was “inactive” each time. Besides, the Potency result in [6] is “inactive”.
Take `CCCCC(CC)COS(=O)(=O)O` (configuration not stated): the Potency entry in [1], in assay [8], in assay [9], in assay [3], in assay [4] and in assay [5] was “inactive” in each case. For the same compound, the Potency entry in assay [7] and in [6] was “inactive” each time.
For `O=C(O)CCS`, the Potency entry in [1], in assay [2], in [3], in [5], in [7] and in assay [6] was “inactive” each time.
Consider `CC(=O)C(C)=O`, for which the Potency entry in assay [1], in assay [2], in assay [3], in [5] and in assay [6] was “inactive” throughout.
As for `FC(F)(F)C(F)(F)C(F)(F)C(F)(F)CCI`, the Potency entry in assay [1], in assay [2], in assay [3], in assay [4], in [5] and in [7] was “inactive” throughout. Further, the Potency result in assay [6] is “inactive”.
For the compound `O=C1OC[C@H](Cc2cccc(O)c2)[C@H]1Cc1cccc(O)c1`, the Potency result in assay [1], in assay [2], in [3], in [4], in assay [5] and in [6] was “inactive” each time.
`CCCCCCCC(=O)Oc1c(Br)cc(C#N)cc1Br`: the Potency entry in assay [1], in assay [3], in [7] and in assay [6] was “inactive” in each case. The Potency in assay [2] was 27.2 µM (active).
With `Cc1cccc2sc(N)nc12`, the Potency result in assay [1], in assay [8], in assay [9], in assay [3], in [4] and in assay [5] was “inactive” in each case. Besides, the Potency result in [7] and in assay [6] was “inactive” each time.
Turning to `CN1C(CSCC(F)(F)F)Nc2cc(Cl)c(S(N)(=O)=O)cc2S1(=O)=O` (configuration not stated), the Potency result in assay [1], in assay [8], in assay [9], in [3], in assay [4] and in assay [10] was “inactive” each time. For the same compound, the Potency result in assay [5], in assay [7] and in assay [6] was “inactive” each time.
In the case of `CC(C)(C)C1(CCc2ccc(Cl)cc2)CO1` (configuration not stated), the Potency result in assay [1], in assay [2], in assay [3], in assay [5], in assay [7] and in [6] was “inactive” each time.
`O=c1[nH][nH]c(=O)c2cc([N+](=O)[O-])ccc12`: the Potency entry in assay [1], in assay [8], in [9], in assay [3], in [4] and in assay [5] was “inactive” throughout. For the same compound, the Potency result in assay [7] and in assay [6] was “inactive” throughout.
